Assay outcomes (PubChem)
The list is not random: actives were taken first. Their share in the collection is about 1.6%.
KCNQ2 block: KCNQ2 (rat) channel inhibition; CHO-K1 KCNQ2, FluxOR thallium flux, 20 min; hits give low values; O88943; 1.1% of 310,000 active; B-score at 10 µM;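 active = fluorescence ratio B-score at most minus 3 library SDs, with starting brightness B-score within 2 library SDs, cut at about -5.5 in these data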
KCNQ2 enhance: enhances the rat KCNQ2 potassium channel. 0.54% of 310,000 active. CHO-K1 KCNQ2, FluxOR thallium flux fluorescence; hits give high values. B-score at 10 µM. O88943;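 active = fluorescence ratio B-score at least 3 SD of library B-scores, with initial fluorescence B-score within 3 of them, cut at about 5.3 in these data; same plate scores as AID 2156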;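 note: B-score of peak minus minimum over baseline fluorescence ratio after K+ and Tl+ stimulus; positive B-score means potentiation of KCNQ2 with more thallium influx and brighter signal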
Kir21 conf inh: confirmation of mouse Kir2.1 potassium channel inhibitors | Tl flux remaining, % of negative control (hits give low values), % at 10 µM | shares compounds with KCNQ2 enhance | Kir2.1-expressing cells, FluxOR thallium flux fluorescence; hits give low values | 41% of 2,300 active;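 active = Primary-screen hit whose thallium flux fell at least 3 control SD below untreated wells in both duplicates, with normal baseline fluorescence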
Target sequence (P35561 whole entry, looked up): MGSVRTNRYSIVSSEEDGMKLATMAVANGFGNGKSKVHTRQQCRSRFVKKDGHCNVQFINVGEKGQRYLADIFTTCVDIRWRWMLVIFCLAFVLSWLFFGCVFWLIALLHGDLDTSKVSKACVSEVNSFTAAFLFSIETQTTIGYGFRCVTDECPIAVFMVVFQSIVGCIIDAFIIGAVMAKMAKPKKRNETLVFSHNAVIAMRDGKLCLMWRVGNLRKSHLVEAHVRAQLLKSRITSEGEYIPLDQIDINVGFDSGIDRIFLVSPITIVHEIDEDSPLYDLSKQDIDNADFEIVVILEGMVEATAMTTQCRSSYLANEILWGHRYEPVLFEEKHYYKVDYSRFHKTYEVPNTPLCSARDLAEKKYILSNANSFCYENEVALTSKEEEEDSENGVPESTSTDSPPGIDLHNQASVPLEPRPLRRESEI
HEK293 Tl flux: parental HEK293 activity in Kir2.1 inhibitor counter-screen | FluxOR signal as % of negative control (100 = no effect), % at 10 µM | parental HEK293 cells, FluxOR thallium flux fluorescence; 0% = unstimulated blank wells | shares compounds with KCNQ2 enhance | 19% of 2,300 active | AID 2105;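 active = dye signal at least 3 control SD above or below untreated wells in both duplicates, raw fluorescence within 3, either direction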;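 note: percent is based on the flux ratio of peak minus minimum fluorescence over baseline F0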
CHO-K1 ctr: alters thallium flux in parental CHO-K1 cells, KCNQ2 counter-screen; activity increase over 3SD of controls, % at 10 µM; FluxOR thallium flux fluorescence; zero = vehicle mean+3SD, 100% = vehicle-minus-blank window; 43% of 1,200 active; AID 2282; shares compounds with KCNQ2 enhance;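 active = signal rise of at least 3 SD above the untreated control mean, in both duplicate wells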;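 note: counter screen of KCNQ2 potentiator hits so any rise reflects channel-independent effects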
KCNQ1 pot spec: selectivity of KCNQ2 potentiators: effect on human KCNQ1. shares compounds with KCNQ2 enhance. CHO KCNQ1 stable, FluxOR thallium flux fluorescence; beyond 3SD, as % of vehicle-control signal. activation over 3SD threshold, % at 10 µM. 28% of 1,200 active;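 active = fluorescence ratio rise of at least 3 SD of vehicle wells above their mean, in both replicate wells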
KCNQ2 pot conf: confirmation of rat KCNQ2 potassium channel potentiators | potentiation, less the hit threshold, % at 10 µM | 68% of 1,200 active | CHO-KCNQ2 cells, FluxOR thallium flux fluorescence | shares compounds with KCNQ2 enhance;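 active = fluorescence ratio rising 3 SD or more over the vehicle control mean in both replicates, plus primary screen hit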;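 note: peak minus minimum thallium fluorescence divided by baseline after K/Tl stimulus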
Kir2-1 sel: selectivity of KCNQ2 potentiators: effect on mouse Kir2.1 | AID 2345 | HEK293 Kir2.1, FluxOR thallium flux fluorescence | 2% of 1,200 active | activity over 3SD threshold, % at 10 µM | shares compounds with KCNQ2 enhance;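 active = fluorescence ratio rise of at least 3 SD above the vehicle-control mean, seen in both replicates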
KCNQ2 W236L MoA: rat KCNQ2 W236L mutant potentiation by KCNQ2 potentiators; 10% of 940 active; AID 2558; shares compounds with KCNQ2 enhance; current increase over 3SD of negative controls (%), hits give high values, % at 25 µM; CHO KCNQ2-W236L, automated patch clamp current;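 active = current increase at least 3 SD of the untreated controls above them in both duplicate recordings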
Hits are given with their value; i = inactive; nt = no result given.

SMILES	KCNQ2 block	KCNQ2 enhance	Kir21 conf inh	HEK293 Tl flux	others
CN(C)CCNC(C(=O)Nc1cc(Cl)cc(Cl)c1)c1ccccc1 (configuration not stated)	i	nt	nt	nt
Cc1cc(C)nc(Oc2ccc([N+](=O)[O-])cc2)n1	i	nt	nt	nt
CCOC(=O)C1=C(C)NC(C)=C(C(=O)OCC)C1c1cn(-c2ccccc2)nc1-c1ccco1	i	11.4	i	i	CHO-K1 ctr=16.8;KCNQ1 pot spec=85.5;KCNQ2 pot conf=i;Kir2-1 sel=i
Cc1cc(-n2c(C)cc(C(=O)CSc3nnnn3-c3ccccc3)c2C)no1	i	i	nt	nt
COc1ccc([N+](=O)[O-])cc1-n1cnnn1	i	nt	nt	nt
Cc1cc2c3c([nH]c2cc1S(=O)(=O)N1CCC2(CC1)OCCO2)CC(C)(C)CC3=O	i	5.5	i	62%	CHO-K1 ctr=i;KCNQ1 pot spec=i;KCNQ2 pot conf=i;Kir2-1 sel=i
CC(C)c1nnc(NC(=O)c2nc(S(=O)(=O)Cc3ccccc3)ncc2Cl)s1	i	15	i	i	CHO-K1 ctr=23;KCNQ1 pot spec=i;KCNQ2 pot conf=94;Kir2-1 sel=i;KCNQ2 W236L MoA=29%
CCc1cccc(NC(=O)CN(C)S(=O)(=O)c2cccc3cccnc23)c1	i	i	nt	nt
C#CC(C)OC(=O)C(C)NC(=O)c1ccccc1 (configuration not stated)	i	i	nt	nt
Cc1cccc(CC(=O)NC2CCCCCC2)c1	i	6.7	i	i	CHO-K1 ctr=i;KCNQ1 pot spec=i;KCNQ2 pot conf=11;Kir2-1 sel=i;KCNQ2 W236L MoA=i
Cc1ccc(Cc2c[nH]c(=S)s2)cc1	i	7.9	i	386%	CHO-K1 ctr=i;KCNQ1 pot spec=i;KCNQ2 pot conf=63;Kir2-1 sel=i;KCNQ2 W236L MoA=i
OCCNc1nc(Nc2ccccc2)nc2ccccc12	i	i	nt	nt
CCc1nc(-n2[nH]c(=O)c3ccccc3c2=O)c2c3c(sc2n1)CCCC3	i	nt	nt	nt
COc1ccc(-c2nc3c4ccccc4ccn3c2CN2CCOCC2)cc1OC	i	nt	nt	nt
O=[N+]([O-])c1c(Nc2ccc(O)cc2)cc(Cl)c2nonc12	-10.2	i	66.5%	i
CN1CCN(C(=S)NC(=O)c2cccc(S(=O)(=O)N(C)C)c2)CC1	i	nt	nt	nt
Cc1cc(/C=C2\SC(=S)NC2=O)cc(C)c1O	i	i	nt	nt
COc1ccccc1Nc1nc(-c2cccc([N+](=O)[O-])c2)cs1	i	i	nt	nt
O=C(c1cc2cccc([N+](=O)[O-])c2oc1=O)N1CCOCC1	i	i	nt	nt
Cc1ccc(C(=O)C(OC(=O)CN2C(=O)c3ccccc3C2=O)c2ccccc2)cc1C (configuration not stated)	i	7.5	i	i	CHO-K1 ctr=i;KCNQ1 pot spec=i;KCNQ2 pot conf=i;Kir2-1 sel=i;KCNQ2 W236L MoA=i
O=C1NC(=S)S/C1=C\c1cc2ccccc2nc1N1CCCCC1	i	5.49	i	i	CHO-K1 ctr=23.3;KCNQ1 pot spec=i;KCNQ2 pot conf=21.4;Kir2-1 sel=i;KCNQ2 W236L MoA=i
C=CS(=O)(=O)c1sc(Cl)c(N2CCOCC2)c1[N+](=O)[O-]	-6.79	i	19.5%	48.5%
C/C(=N\NC(=O)c1ccc(CN2CCc3ccccc3C2)cc1)c1ccccc1O	i	i	nt	nt
COc1ccccc1C(=O)Nc1ccccc1C(=O)NC1CCCCC1	i	i	nt	nt
Brc1csc(/C=N/Nc2nc3ccccc3s2)c1	i	i	nt	nt
SMILES	KCNQ2 block	KCNQ2 enhance	Kir21 conf inh	HEK293 Tl flux	others
Cc1ccc(Cn2c(=N)n(CC(O)COc3ccccc3)c3ccccc32)cc1 (configuration not stated)	i	nt	32%	i
C(=C\c1ccccc1)/CSc1nnc(-c2ccncc2)n1Cc1ccco1	i	nt	nt	nt
Cc1nn(-c2ccccc2)c(C)c1C(=O)OCc1ccc(C#N)cc1	i	nt	nt	nt
COCCC1CCCCN1C(=O)c1cc(COc2ccc(-n3cncn3)cc2)on1 (configuration not stated)	i	i	nt	nt
CC(C)c1ccc(/C=C(\c2nc3ccccc3[nH]2)S(=O)(=O)c2ccccc2)cc1	i	nt	nt	nt
COc1cc(OC)cc(C(=O)Nc2ccc(C(=O)c3ccncc3)cc2)c1	i	11	i	i	CHO-K1 ctr=28;KCNQ1 pot spec=42;KCNQ2 pot conf=20;Kir2-1 sel=i;KCNQ2 W236L MoA=i
CC/C(=N/NC(=O)CNc1ccc(Cl)cc1C)c1ccccc1	i	nt	nt	nt
CCCCN(C)CC(O)Cn1cc(/C=C/C(=O)c2cccs2)c2ccccc21 (configuration not stated)	i	nt	nt	nt
CN1/C(=C\C(=O)c2cccnc2)C(C)(C)c2ccccc21	i	nt	nt	nt
O=C(c1ccccc1)c1ccc(OCC(O)CNCc2cccc(Cl)c2)cc1 (configuration not stated)	i	nt	47.5%	i
Cc1ccc(C)c(N(C(=O)CNC(=O)c2ccco2)C(C(=O)NC2CCCC2)c2ccncc2)c1 (configuration not stated)	i	i	nt	nt
CCC(=O)N(CCC(c1ccccc1)c1ccco1)Cc1cccs1 (configuration not stated)	-14	i	62%	i
COCCN(C(=O)COC(=O)c1cccs1)c1c(N)n(Cc2ccccc2)c(=O)[nH]c1=O	i	nt	nt	nt
CC(C)(C)NC(=O)C(c1ccc(F)cc1)N(Cc1ccco1)C(=O)CCC(=O)Nc1ccccn1 (configuration not stated)	i	nt	nt	nt
O=C(c1ccc(F)cc1F)N1CCN(c2ccccn2)CC1	i	nt	nt	nt
CCOC(=O)C(=CNc1ccc(S(N)(=O)=O)cc1)C(=O)OCC	i	nt	nt	nt
CCc1cc2c(N3CCN(C(=O)c4ccco4)CC3)ncnc2s1	i	5.72	i	i	CHO-K1 ctr=i;KCNQ1 pot spec=35.6;KCNQ2 pot conf=i;Kir2-1 sel=i
O=C(NC(=S)Nc1ccc2[nH]c(=O)[nH]c2c1)c1ccccc1[N+](=O)[O-]	i	i	nt	nt
CCOc1cc(N2CCOCC2)c(OCC)cc1NC(=O)CN1C(=O)NC(C)(C2CC2)C1=O (configuration not stated)	i	nt	nt	nt
COc1cccc(C(C)NC(=S)NCc2ccc(Cl)cc2)c1 (configuration not stated)	i	i	51.5%	i
COc1cc(/C=C/C(=O)NCc2ccccn2)cc(OC)c1OC	i	i	nt	nt
O=C(Cc1cccc(F)c1F)NC1CCCN(Cc2ccc(Cl)cc2)C1 (configuration not stated)	i	6.2	i	218%	CHO-K1 ctr=116;KCNQ1 pot spec=i;KCNQ2 pot conf=16;Kir2-1 sel=i;KCNQ2 W236L MoA=i
Cn1c(/C=C/c2cccc([N+](=O)[O-])c2)c([N+](=O)[O-])c(=O)n(C)c1=O	i	nt	nt	nt
Cc1nnc2n(c1=O)N=C(c1ccc(Cl)cc1)CS2	i	i	nt	nt
C=CCN(C(=O)CC(NC(C)=O)c1ccccc1)c1nc(-c2ccc(S(C)(=O)=O)cc2)cs1 (configuration not stated)	i	nt	nt	nt
SMILES	KCNQ2 block	KCNQ2 enhance	Kir21 conf inh	HEK293 Tl flux	others
Fc1ccc(N2CCN(c3cnc4ccccc4n3)CC2)cc1	i	i	nt	nt
O=C(CCN1CCOCC1)c1ccc(Cl)cc1	i	nt	nt	nt
CCOC(=O)CSc1nc(Cc2ccccc2)nc2ccccc12	i	nt	70%	i
Clc1ccccc1OCc1nnc(-c2ccccc2Br)o1	i	nt	nt	nt
C#CCOCCOCCOCCNc1nc(N2CCN(C(=O)C([C@@H](C)CC)n3cc(C(N)CO)nn3)CC2)nc(N2CCN(C(=O)C([C@@H](C)CC)n3cc(C(N)COC(=O)C(F)(F)F)nn3)CC2)n1 (some centres not stated)	i	i	nt	nt
O=C(CN1CCOCC1)Nc1ccc2c(c1)OCCO2	i	nt	nt	nt
